# Measured values: ChEMBL document CHEMBL4296182, “CO-ADD screening of NIH NCI Diversity Set V”
# For part of these data: Measured potencies and affinities stand elsewhere.
# What was measured:
# Staphylococcus aureus = experiment: Antibacterial activity against Staphylococcus aureus MRSA ATCC 43300 (CO-ADD:GP_020); MIC in CAMBH media using NBS plates, by Resazurin F(560/590); assay type: functional; conditions: Concentration 20 uM, ASSAY_TEST Inhibition of Bacterial Growth, detection method Resazurin, Fluorescence (ex560/em590), MEDIA CAMHB, plate type 384well, CORNING #3640, time 18 hr
# Acinetobacter baumannii = experiment: Antibacterial activity against Acinetobacter baumannii ATCC 19606 (CO-ADD:GN_034); MIC in CAMBH media using NBS plates, by Resazurin F(560/590); assay type: functional; conditions: Concentration 20 uM, ASSAY_TEST Inhibition of Bacterial Growth, detection method Resazurin, Fluorescence (ex560/em590), MEDIA CAMHB, plate type 384well, CORNING #3640, time 18 hr
# Escherichia coli = experiment: Antibacterial activity against Escherichia coli ATCC 25922 (CO-ADD:GN_001); MIC in CAMBH media using NBS plates, by Resazurin F(560/590); assay type: functional; conditions: Concentration 20 uM, ASSAY_TEST Inhibition of Bacterial Growth, detection method Resazurin, Fluorescence (ex560/em590), MEDIA CAMHB, plate type 384well, CORNING #3640, time 18 hr
# Klebsiella pneumoniae = conditions: Concentration 20 uM; ASSAY_TEST Inhibition of Bacterial Growth; detection method Absorption (OD600); MEDIA CAMHB; plate type 384well; NBS; CORNING #3640; time 18 hr
# Candida albicans = conditions: 20 µM
# Cryptococcus neoformans = conditions: Concentration 20 uM; ASSAY_TEST Inhibition of Fungal Growth; detection method Resazurin; Absorption (OD600-OD570); plate type 384well; NBS; CORNING #3640
SMILES,Inhibition (Staphylococcus aureus) [%],Inhibition (Acinetobacter baumannii) [%],Inhibition (Escherichia coli) [%],Inhibition (Klebsiella pneumoniae) [%],Inhibition (Candida albicans) [%],Inhibition (Cryptococcus neoformans) [%]
O=C(Nc1cccc([N+](=O)[O-])c1)c1ccc2ccccc2c1O,0.95,-11.75,6.76,12.38,3.5,4.47
Nc1nc(SCc2ccccc2)sc1C(=O)N1CCCCC1,18.6,4.73,3.88,21.18,8.19,-7.01
O=[N+]([O-])c1ccccc1/C=C/C=N/N=C/c1ccccc1O,0.05,-15.14,9.06,2.2,2.43,3.86
Nc1ccc(/C=C/c2ccc3ncccc3c2)cc1,-2.75,-9.02,3.29,1.77,2.51,-10.25
O=C(/C=C/c1ccccc1)CC(c1ccccc1)N1CCOCC1 (stereo not given),13.93,0.36,-4.09,21.53,12.7,-9.56
CCN(CC)CCN1c2ccccc2Sc2ccc3ccccc3c21,2.63,-0.08,11.87,8.87,0.24,-5.58
NC(=O)c1ccccc1NC(=O)COc1ccc(Cl)cc1,16.24,7.59,9.93,7.02,1.18,-8.55
O=C(O)c1cnn2c(S)ncnc12,16.65,-14.23,9.48,8.17,-0.99,-3.32
Sc1ncnc2c1ncn2C1CCCC1,12.18,-2.05,10.82,10.23,3.52,-6.41
Nc1[nH]nc2nc(-c3ccccc3)nc(O)c12,-2.47,-10.04,2.06,6.75,-0.22,-3.34
CN1C(=O)c2ccccc2Cc2c(NCc3ccccc3)ncnc21,11.35,7.35,1.48,18.62,6.22,-9.85
CC(=O)Oc1ccc(C(c2ccc(OC(C)=O)cc2)c2ccccn2)cc1 [BISACODYL],25.36,-9.02,15.4,14.3,0.53,-1.75
CS(=O)(=O)Oc1ccc(Br)c2cccnc12,10.68,10.16,3.51,19.67,4.07,-11.45
CCCN(CCC)c1ccc(/C=C/c2ccc3cc(OCC)ccc3n2)cc1,6.79,8.69,-3.61,28.88,-0.13,-5.04
Cc1cccnc1N=C(S)Nc1ncccc1C,10.58,20.87,9.06,23.76,3.55,-10.6
COc1cnc(SC)nc1Nc1ccc(C#N)cc1,3.83,28.01,14.33,23.54,4.47,-3.99
CC(C)(C)c1ccc(NS(=O)(=O)c2ccc(N)cc2)cc1,8.8,3.26,-6.26,16.84,3.64,-7.4
COc1ccc(Cc2nnc(SC)n2-c2ccc(F)cc2)cc1OC,7.78,-2.89,10.28,14.43,2.19,-3.12
O=C(Nc1ccccc1)Nc1ccccn1,15.92,-11.25,6.37,12.38,3.3,-4.64
Nc1ncnc2c1cnn2C1CCCCC1,-0.45,-2.92,-6.81,9,1.58,-3.99
N#Cc1c(N)nc(N)nc1Nc1ccc(Br)cc1,13.29,-8.2,-5.32,20.88,2.67,-16.04
O=C(Nc1ccc(Nc2ccncc2)cc1)c1ccc([N+](=O)[O-])cc1,-5.06,12.27,7.64,10.28,3.08,-7.15
CCCCCc1cc(O)nc(S)n1,5.4,-7.23,3.05,2.8,1.05,-4.11
O=C1OCC/C1=C\c1ccc2c(c1)OCO2,9.07,-7.38,9.99,4.4,3.83,0.17
Cc1cccc(NC2=C(C#N)C(=O)NC3(CCCC3)S2)c1,-0.83,-3,-9.49,8.76,11,1.34
